Records with an inconclusive call do not appear. Calls of active or inactive are those of the source. Calls come from the whole dose curve; as a rule, active = well fitted cell-killing curve with a large enough effect; inconclusive = small, poorly fitted or top-dose-only effect; inactive = no such curve, though single readings can be large or run the other way.
test: Quantitative High-Throughput drug screen in 47 multiple myeloma cell lines against the NCATS MIPE library collection: JIM3_ECACC cell viability assay (AID 1918963; note: nearly all actives have a fitted effect of over 35% in size); conditions: JIM3 myeloma viability, CellTiter-Glo ATP, 48 h; series mostly up to 45.8 µM
Text: PI: Beverly A. Mock Ph.D.
Laboratory of Cancer Biology and Genetics,
Center for Cancer Research, National Cancer Institute,
National Institute of Health, Bethesda, Maryland
Drug resistance and disease progression are common in multiple myeloma (MM) patients, underscoring the need for new therapeutic combinations. […] We hypothesized that effective combinations would reduce MYC expression and enhance p16 activity. […] These preclinical data identify potentially useful drug combinations for evaluation in drug-resistant MM and reveal potential mechanisms of combined drug sensitivity.
Described herein is the primary MIPE qHTS used to cherrypick compounds. Validated compounds were then further tested for potential synergistic activiy.
[1] Peat TJ, Gaikwad SM, Dubois W, Gyabaah-Kessie N, Zhang S, Gorjifard S, Phyo Z, Andres M, Hughitt VK, Simpson RM, Miller MA, Girvin AT, Taylor A, Williams D, D'Antonio N, Zhang Y, Rajagopalan A, Flietner E, Wilson K, Zhang X, Shinn P, Klumpp-Thomas C, McKnight C, Itkin Z, Chen L, Kazandijian D, Zhang J, Michalowski AM, Simmons JK, Keats J, Thomas CJ, Mock BA. Drug combinations identified by high-throughput screening promote cell cycle transition and upregulate Smad pathways in myeloma. Cancer Lett. 2023 Aug 1;568:216284. doi: 10.1016/j.canlet.2023.216284. Epub 2023 Jun 24. PMID: 37356470; PMCID: PMC10408729.
SEQUENCE No. (e.g., 1, 2, 3, etc.); […] (e.g., Cells, Incubation, Reagent, etc.); VALUE and DESCRIPTION.
1; Cells; 5 uL; white, solid bottom 1536-well Greiner assay plate.
2; Compounds; 23 nL; Kalypsis pin tool (Wako USA) equipped with a 1536-well pin head to transfer to the assay plates.
3; Incubation; 48 hours; 37C incubation.
4; Reagent;5uL; CellTiter Glo (Promega).
5; Detector; 425V; Luminescence; Viewlux PerkinElmer.
NOTES (numbers refer to Sequence numbers above)
1. The cell-based screening methods employed in this study were like those previously published. Briefly, the corresponding myeloma cell lines were screened in 1,536-well plates with 500 cells, 5-uL per well for inhibition of cell viability (assessed by measuring ATP levels with CellTiterGlo).
2. NCATS MIPE 4.0 library of approved and investigational drugs were added using the Kalypsis pin tool. Wells treated with DMSO only for 100% viability and media only wells for 0% viability were used as controls.
3. The assay plates were covered and incubated for 48 hours in a 37C, 5% CO2 incubator with controlled humidity.
4. After 48 hours, CellTilter-GloTM luminescent substrate mix (Promega) reagent was added to the assay plate and plates we incubated for 5 min at room temperature.
5. Signal was measured as median relative luminescence units on a ViewLux (PerkinElmer) multiplate reader.
[1] Heske CM, Davis MI, Baumgart JT, Wilson K, Gormally MV, Chen L, Zhang X, Ceribelli M, Duveau DY, Guha R, Ferrer M, Arnaldez FI, Ji J, Tran HL, Zhang Y, Mendoza A, Helman LJ, Thomas CJ. Matrix Screen Identifies Synergistic Combination of PARP Inhibitors and Nicotinamide Phosphoribosyltransferase (NAMPT) Inhibitors in Ewing Sarcoma. Clin Cancer Res. 2017 Dec 1;23(23):7301-7311. doi: 10.1158/1078-0432.CCR-17-1121. Epub 2017 Sep 12. PMID: 28899971; PMCID: PMC6636827.
Potency is the fitted concentration of half-maximal effect.

| Structure (SMILES) | Potency |
| --- | --- |
| NC1(Cc2ccc(Cl)cc2)CCN(c2ncnc3[nH]ccc23)CC1 | 2960 nM (active) |
| Nc1nccc(Oc2ccc(NC(=O)c3c[nH]cc(-c4ccc(F)cc4)c3=O)cc2F)c1Cl | 26400 nM (active) |
| CC(=O)c1c(C)c2cnc(Nc3ccc(N4CCNCC4)cn3)nc2n(C2CCCC2)c1=O | 18700 nM (active) |
| Cc1c(NC(=O)OC[C@@H]2COCCN2)cn2ncnc(Nc3ccc4c(cnn4Cc4cccc(F)c4)c3)c12 | 1320 nM (active) |
| COC(=O)C[C@](O)(CCCC(C)(C)O)C(=O)O[C@@H]1C(OC)=C[C@]23CCCN2CCc2cc4c(cc2[C@H]13)OCO4 | inactive |
| CCc1c2c(nc3ccc(O)cc13)-c1cc3c(c(=O)n1C2)COC(=O)[C@]3(O)CC | 526 nM (active) |
| CCS(=O)(=O)c1cccc(-c2cc(C(=O)NC3CCN(C)CC3)c(C)c3[nH]c4ncc(C)cc4c23)c1 | 935 nM (active) |
| CC1(C)OC2=C(C(=O)c3ccccc3C2=O)[C@H](NCc2ccccc2)[C@H]1O | 2090 nM (active) |
| COc1cc2ncnc(Nc3ccc(F)c(Cl)c3)c2cc1NC(=O)C=CCN1CCCCC1 | 6620 nM (active) |
| Clc1ccc2ncc(-c3cccc(NC4CNC4)n3)n2c1 | 14800 nM (active) |
| O=C(Nc1nc2cccc(-c3ccc(CN4CCS(=O)(=O)CC4)cc3)n2n1)C1CC1 | 18700 nM (active) |
| O=C1CCC[C@@H]2[C@H]3CCC[N+]4([O-])CCC[C@@H](CN12)[C@@H]34 (stereo not given in full) | inactive |
| COc1ccc(C(=O)CC2(O)C(=O)Nc3c(Cl)ccc(Cl)c32)cc1 (stereo not given) | 2350 nM (active) |
| Cc1ccc2nc(NC(=O)CSc3nc4c(c(=O)n3-c3ccccc3)SCC4)sc2c1 | 18700 nM (active) |
| COc1cc2c(cc1-c1c(C)noc1C)ncc1[nH]c(=O)n([C@H](C)c3ccccn3)c12 | 18700 nM (active) |
| Cc1nc2ccc(CN(C)c3ccc(C(=O)N[C@@H](CCC(=O)O)C(=O)O)s3)cc2c(=O)[nH]1 | 93.5 nM (active) |
| N#CCNC(=O)c1ccc(-c2ccnc(Nc3ccc(N4CCOCC4)cc3)n2)cc1 | 13200 nM (active) |
| C=C1C(=CC=C2CCC[C@]3(C)[C@@H]([C@H](C)C=C[C@H](C)C(C)C)CC[C@@H]23)C[C@@H](O)C[C@@H]1O | 7430 nM (active) |
| COc1cc(=C2C=c3ccccc3=N2)[nH]c1=Cc1[nH]c(C)cc1C | 2350 nM (active) |
| Cn1c(CNc2ccc(C(=N)N)cc2)nc2cc(C(=O)N(CCC(=O)O)c3ccccn3)ccc21 | inactive |

| Structure (SMILES) | Potency |
| --- | --- |
| Nc1ncnc2c1c(-c1cnc3[nH]ccc3c1)nn2C1CCCC1 | 4690 nM (active) |
| CC(C)c1cc(-c2n[nH]c(=O)n2-c2ccc3c(ccn3C)c2)c(O)cc1O | 26.4 nM (active) |
| COC(=O)[C@]12CCC(C)(C)C[C@@H]1[C@@H]1C(=O)C=C3[C@@]4(C)C=C(C#N)C(=O)C(C)(C)[C@@H]4CC[C@@]3(C)[C@]1(C)CC2 | 166 nM (active) |
| COCCOc1ccc2c(c1)ncn2-c1ccc2cccc(N3CCC(N)CC3)c2n1 | 10500 nM (active) |
| Cc1cnc(Nc2ccc(F)cc2Cl)nc1-c1c[nH]c(C(=O)N[C@H](CO)c2cccc(Cl)c2)c1 | 16600 nM (active) |
| Cc1coc2c1C(=O)C(=O)c1c-2ccc2c1CCCC2(C)C | 6620 nM (active) |
| Cc1nc2cnc3ccc(C#Cc4cccnc4)cc3c2n1-c1ccc(C(C)(C)C#N)cc1 | 148 nM (active) |
| C[C@@H]1COC(Nc2ccc3ncnc(Nc4ccc(OCc5nccs5)c(Cl)c4)c3c2)=N1 | 2350 nM (active) |
| CC(C)c1cnn2c(NCc3ccccc3)cc(N[C@@H](CO)[C@H](O)CO)nc12 | 235 nM (active) |
| NC(=O)Nc1cc(-c2cccc(F)c2)sc1C(=O)N[C@H]1CCCNC1 | 469 nM (active) |
| Cc1cc(Nc2cc(N3CCN(C)CC3)nc(C=Cc3ccccc3)n2)n[nH]1 | 7620 nM (active) |
| CNC(=O)c1ccccc1Nc1nc(Nc2ccc(N3CCOCC3)cc2OC)ncc1Cl | 209 nM (active) |
| CN(c1ncccc1CNc1nc(Nc2ccc3c(c2)CC(=O)N3)ncc1C(F)(F)F)S(C)(=O)=O | 5900 nM (active) |
| COc1cc(C)c(Sc2cnc(NC(=O)c3ccc(CNC(C)C(C)C)cc3)s2)cc1C(=O)N1CCN(C(C)=O)CC1 (stereo not given) | 4180 nM (active) |
| NC(=O)c1cccc2cn(-c3ccc([C@@H]4CCCNC4)cc3)nc12 | inactive |
| Cc1cc(C(=O)N2CCN(c3cccc(Cl)c3)CC2)n(-c2ccccc2)n1 | 418 nM (active) |
| Cc1ccc(S(=O)(=O)Nc2cc(Cl)ccc2C(=O)Nc2nc(-c3ccccc3)cs2)cc1 | 5260 nM (active) |
| COC(=O)Nc1ccc(-c2nc(N3CCOCC3)c3cnn(C4CCN(Cc5cccnc5)CC4)c3n2)cc1 | 1180 nM (active) |
| Clc1cccc(-c2nnnn2Cc2cccnc2)c1Cl | inactive |
| CC(C)CC(=O)Nc1n[nH]c2c1CN(C(=O)C1CCN(C)CC1)C2(C)C | 833 nM (active) |
